This passage reports binding signal results from publication PMC7862700, “An all-to-all approach to the identification of sequence-specific readers for epigenetic DNA modifications on cytosine”.

Assay in all cases: DAPPL (digital affinity profiling via proximity ligation, sequencing); 10 mM Tris-HCl pH 7.5, 50 mM NaCl, 1 mM DTT, 4% glycerol, room temperature, 30 min; GST-TFs on glutathione beads, 16-mer random dsDNA library, 0.1% formaldehyde crosslink after washing; high values mean tight binding
For test [1], the target named is T1, FEV (Homo sapiens, UniProt Q99581 1-238).
T1 sequence: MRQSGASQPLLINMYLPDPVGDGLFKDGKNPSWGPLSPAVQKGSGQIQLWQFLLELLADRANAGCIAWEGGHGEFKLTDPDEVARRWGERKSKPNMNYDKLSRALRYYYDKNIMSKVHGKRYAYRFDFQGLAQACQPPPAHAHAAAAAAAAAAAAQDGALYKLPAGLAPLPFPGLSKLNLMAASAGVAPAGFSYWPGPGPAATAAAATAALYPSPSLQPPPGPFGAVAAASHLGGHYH
As to conditions: protein: recombinant; tags: N-terminal GST; dsDNA, one strand shown. In a few lines:
(§1)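 Human transcription factors were made in yeast as GST fusions, captured on glutathione beads and barcoded with DNA. With a tag-only sample included, the pool was incubated with 200 nmole of a random double-stranded 16-mer DNA library in Tris/NaCl/DTT/glycerol buffer at room temperature for 30 min, then crosslinked with 0.1% formaldehyde after washing, ligated by proximity, amplified and sequenced. For binding signal, each hexamer's read frequency for a factor is divided by its frequency for the tag-only sample.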

The target of test [2] is ETV5 (Homo sapiens, UniProt P41161 1-510). The note with it: protein: recombinant; tags: N-terminal GST; dsDNA, one strand shown. In a few lines:
as §1

Test [3] deals with HSF1 (Homo sapiens, UniProt Q00613 1-529). As to conditions: protein: recombinant; tags: N-terminal GST; chain copies: 3; dsDNA, one strand shown. The method, boiled down:
as §1

In test [4] the target is T2, SPIC (Homo sapiens, UniProt Q8N5J4 1-248).
T2 sequence: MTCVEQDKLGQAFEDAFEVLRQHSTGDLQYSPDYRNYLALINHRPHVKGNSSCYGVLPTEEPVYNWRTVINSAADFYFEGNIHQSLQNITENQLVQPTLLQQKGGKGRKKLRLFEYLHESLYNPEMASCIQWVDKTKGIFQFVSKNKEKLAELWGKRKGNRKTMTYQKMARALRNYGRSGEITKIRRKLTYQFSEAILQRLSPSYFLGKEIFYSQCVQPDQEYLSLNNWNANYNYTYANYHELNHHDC
The note with it: protein: recombinant; tags: N-terminal GST; dsDNA, one strand shown. The method, boiled down:
as §1

The target of test [5] is ELF4 (Homo sapiens, UniProt Q99607 1-663). The note with it: protein: recombinant; tags: N-terminal GST; dsDNA, one strand shown. In a few lines:
as §1

Test [6] has as its target T3, ELK4 (Homo sapiens, UniProt P28324-2 1-405).
T3 sequence: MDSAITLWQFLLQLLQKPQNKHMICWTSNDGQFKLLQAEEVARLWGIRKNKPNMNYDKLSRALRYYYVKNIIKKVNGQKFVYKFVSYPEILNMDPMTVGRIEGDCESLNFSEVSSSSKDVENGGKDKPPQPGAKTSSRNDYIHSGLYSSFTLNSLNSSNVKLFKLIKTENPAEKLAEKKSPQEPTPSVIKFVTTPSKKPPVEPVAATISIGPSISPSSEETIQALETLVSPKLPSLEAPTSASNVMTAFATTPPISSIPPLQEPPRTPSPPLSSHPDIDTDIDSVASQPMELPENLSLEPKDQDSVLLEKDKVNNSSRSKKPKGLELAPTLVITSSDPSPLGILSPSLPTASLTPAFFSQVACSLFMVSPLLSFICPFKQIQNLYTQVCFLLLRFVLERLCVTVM
As to conditions: protein: recombinant; tags: N-terminal GST; dsDNA, one strand shown. In a few lines: as §1

Test [7] deals with T4, ETV2 (Homo sapiens, UniProt O00321 1-342).
T4 sequence: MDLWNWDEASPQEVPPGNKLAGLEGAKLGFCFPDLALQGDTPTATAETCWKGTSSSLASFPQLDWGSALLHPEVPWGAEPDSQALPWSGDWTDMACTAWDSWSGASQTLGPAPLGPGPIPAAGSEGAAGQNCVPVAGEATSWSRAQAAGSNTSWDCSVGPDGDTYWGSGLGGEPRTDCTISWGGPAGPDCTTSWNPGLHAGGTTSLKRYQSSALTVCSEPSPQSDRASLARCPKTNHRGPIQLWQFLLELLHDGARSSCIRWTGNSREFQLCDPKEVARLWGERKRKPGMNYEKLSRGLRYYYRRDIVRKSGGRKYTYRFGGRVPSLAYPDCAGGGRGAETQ
The note with it: protein: recombinant; tags: N-terminal GST; dsDNA, one strand shown. In a few lines: as §1

Test [8] has as its target T5, ELF3 (Homo sapiens, UniProt P78545 1-371).
T5 sequence: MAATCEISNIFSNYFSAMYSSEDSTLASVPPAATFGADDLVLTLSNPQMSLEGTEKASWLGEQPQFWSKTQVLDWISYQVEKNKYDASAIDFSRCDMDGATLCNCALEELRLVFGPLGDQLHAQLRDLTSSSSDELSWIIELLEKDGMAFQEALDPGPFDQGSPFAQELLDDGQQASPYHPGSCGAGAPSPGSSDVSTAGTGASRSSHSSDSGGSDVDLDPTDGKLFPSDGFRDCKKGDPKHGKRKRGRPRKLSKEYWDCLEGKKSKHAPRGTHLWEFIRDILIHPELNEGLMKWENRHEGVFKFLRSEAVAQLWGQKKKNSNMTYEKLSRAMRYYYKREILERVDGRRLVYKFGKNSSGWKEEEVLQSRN
As to conditions: protein: recombinant; tags: N-terminal GST; dsDNA, one strand shown. In a few lines: as §1

Test [9] addresses CRX (Homo sapiens, UniProt O43186 1-299). The note with it: protein: recombinant; tags: N-terminal GST; dsDNA, one strand shown. The method, boiled down: as §1
Test [10] concerns the target ETV1 (Homo sapiens, UniProt P50549 1-477). As to conditions: protein: recombinant; tags: N-terminal GST; dsDNA, one strand shown. In a few lines: as §1
Test [11] concerns the target T6, ERF (Homo sapiens, UniProt P50548 1-548).
T6 sequence: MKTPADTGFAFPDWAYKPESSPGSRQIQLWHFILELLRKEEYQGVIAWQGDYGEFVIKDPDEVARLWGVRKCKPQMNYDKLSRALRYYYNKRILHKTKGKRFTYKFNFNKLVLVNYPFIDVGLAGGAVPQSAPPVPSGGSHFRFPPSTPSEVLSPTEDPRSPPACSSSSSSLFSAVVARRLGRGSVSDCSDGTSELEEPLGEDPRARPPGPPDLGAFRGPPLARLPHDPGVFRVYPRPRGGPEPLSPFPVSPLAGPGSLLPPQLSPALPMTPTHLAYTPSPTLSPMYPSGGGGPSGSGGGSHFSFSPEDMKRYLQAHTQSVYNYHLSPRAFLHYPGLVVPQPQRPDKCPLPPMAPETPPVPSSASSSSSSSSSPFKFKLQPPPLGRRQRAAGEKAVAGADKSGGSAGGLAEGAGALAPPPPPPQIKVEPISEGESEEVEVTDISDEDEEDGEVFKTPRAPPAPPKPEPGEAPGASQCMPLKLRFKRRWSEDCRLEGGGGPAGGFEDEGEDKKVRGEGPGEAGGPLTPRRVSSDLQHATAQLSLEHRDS
As to conditions: protein: recombinant; tags: N-terminal GST; dsDNA, one strand shown. In a few lines: as §1

In test [12] the target is T7, ETV3L (Homo sapiens, UniProt Q6ZN32 1-361).
T7 sequence: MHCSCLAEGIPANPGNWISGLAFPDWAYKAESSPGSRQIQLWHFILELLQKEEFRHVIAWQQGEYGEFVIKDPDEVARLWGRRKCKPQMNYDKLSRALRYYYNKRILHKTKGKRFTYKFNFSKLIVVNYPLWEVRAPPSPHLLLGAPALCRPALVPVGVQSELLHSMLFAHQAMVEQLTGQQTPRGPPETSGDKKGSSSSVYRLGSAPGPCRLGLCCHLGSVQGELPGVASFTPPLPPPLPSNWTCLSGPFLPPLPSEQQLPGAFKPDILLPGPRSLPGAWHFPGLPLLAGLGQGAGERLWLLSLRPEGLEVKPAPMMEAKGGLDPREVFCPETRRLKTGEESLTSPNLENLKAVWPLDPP
As to conditions: protein: recombinant; tags: N-terminal GST; dsDNA, one strand shown. In a few lines: as §1

The target in test [13] is T8, ETS2 (Homo sapiens, UniProt P15036 1-469).
T8 sequence: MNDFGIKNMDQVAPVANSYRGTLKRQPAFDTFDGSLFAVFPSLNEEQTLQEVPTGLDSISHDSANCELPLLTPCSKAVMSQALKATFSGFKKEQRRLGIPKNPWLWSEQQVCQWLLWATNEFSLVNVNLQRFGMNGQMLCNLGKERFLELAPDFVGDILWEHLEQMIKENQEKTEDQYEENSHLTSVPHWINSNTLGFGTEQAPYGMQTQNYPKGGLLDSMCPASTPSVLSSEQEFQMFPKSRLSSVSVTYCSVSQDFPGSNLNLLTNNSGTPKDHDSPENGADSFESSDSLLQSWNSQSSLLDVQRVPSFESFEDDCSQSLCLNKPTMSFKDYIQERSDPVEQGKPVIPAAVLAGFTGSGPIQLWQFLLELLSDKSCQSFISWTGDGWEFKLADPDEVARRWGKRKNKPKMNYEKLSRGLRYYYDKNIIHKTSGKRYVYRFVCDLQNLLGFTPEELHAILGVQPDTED
As to conditions: protein: recombinant; tags: N-terminal GST; dsDNA, one strand shown. The method, boiled down: as §1

For test [14], the target named is T9, SPDEF (Homo sapiens, UniProt O95238 1-335).
T9 sequence: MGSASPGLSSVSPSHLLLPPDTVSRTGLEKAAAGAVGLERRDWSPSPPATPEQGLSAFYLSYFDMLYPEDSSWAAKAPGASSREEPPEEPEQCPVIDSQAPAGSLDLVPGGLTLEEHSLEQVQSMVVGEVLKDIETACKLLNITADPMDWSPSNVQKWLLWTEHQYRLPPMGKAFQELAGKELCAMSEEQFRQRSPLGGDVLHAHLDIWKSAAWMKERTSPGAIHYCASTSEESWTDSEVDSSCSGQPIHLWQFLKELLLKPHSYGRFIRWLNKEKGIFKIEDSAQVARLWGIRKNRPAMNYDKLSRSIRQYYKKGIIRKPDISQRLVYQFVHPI
As to conditions: protein: recombinant; tags: N-terminal GST; dsDNA, one strand shown. The method, boiled down:
as §1

In test [15] the target is T10, ETV7 (Homo sapiens, UniProt Q9Y603 1-341).
T10 sequence: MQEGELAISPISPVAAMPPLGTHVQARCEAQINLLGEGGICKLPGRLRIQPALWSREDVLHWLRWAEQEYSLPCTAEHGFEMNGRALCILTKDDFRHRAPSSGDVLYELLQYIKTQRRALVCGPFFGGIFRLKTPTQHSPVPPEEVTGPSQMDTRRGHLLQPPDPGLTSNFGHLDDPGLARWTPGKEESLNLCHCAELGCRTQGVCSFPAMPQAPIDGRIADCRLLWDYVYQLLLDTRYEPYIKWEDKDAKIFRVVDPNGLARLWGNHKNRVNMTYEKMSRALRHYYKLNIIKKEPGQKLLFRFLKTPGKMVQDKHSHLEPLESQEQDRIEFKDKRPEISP
The note with it: protein: recombinant; tags: N-terminal GST; dsDNA, one strand shown. In a few lines: as §1

For test [16], the target named is T11, ELF5 (Homo sapiens, UniProt Q9UKW6-2 1-255).
T11 sequence: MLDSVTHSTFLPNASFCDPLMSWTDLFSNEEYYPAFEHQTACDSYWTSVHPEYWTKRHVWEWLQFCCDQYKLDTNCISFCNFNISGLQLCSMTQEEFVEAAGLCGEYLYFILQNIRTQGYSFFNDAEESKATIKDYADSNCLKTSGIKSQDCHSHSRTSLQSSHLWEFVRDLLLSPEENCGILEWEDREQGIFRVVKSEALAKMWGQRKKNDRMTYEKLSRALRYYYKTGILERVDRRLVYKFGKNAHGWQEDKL
The note with it: protein: recombinant; tags: N-terminal GST; dsDNA, one strand shown. In a few lines:
as §1

Test [17] addresses T12, ETV3 (Homo sapiens, UniProt P41162-2 1-143).
T12 sequence: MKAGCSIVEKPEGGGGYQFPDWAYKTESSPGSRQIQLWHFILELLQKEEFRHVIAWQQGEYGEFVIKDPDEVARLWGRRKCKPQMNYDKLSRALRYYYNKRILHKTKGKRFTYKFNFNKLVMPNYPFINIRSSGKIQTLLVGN
The note with it: protein: recombinant; tags: N-terminal GST; dsDNA, one strand shown. In a few lines: as §1

The target in test [18] is ETV6 (Homo sapiens, UniProt P41212 1-452). As to conditions: protein: recombinant; tags: N-terminal GST; dsDNA, one strand shown. In a few lines:
as §1

Chain of ELF4 (Q99607 whole entry): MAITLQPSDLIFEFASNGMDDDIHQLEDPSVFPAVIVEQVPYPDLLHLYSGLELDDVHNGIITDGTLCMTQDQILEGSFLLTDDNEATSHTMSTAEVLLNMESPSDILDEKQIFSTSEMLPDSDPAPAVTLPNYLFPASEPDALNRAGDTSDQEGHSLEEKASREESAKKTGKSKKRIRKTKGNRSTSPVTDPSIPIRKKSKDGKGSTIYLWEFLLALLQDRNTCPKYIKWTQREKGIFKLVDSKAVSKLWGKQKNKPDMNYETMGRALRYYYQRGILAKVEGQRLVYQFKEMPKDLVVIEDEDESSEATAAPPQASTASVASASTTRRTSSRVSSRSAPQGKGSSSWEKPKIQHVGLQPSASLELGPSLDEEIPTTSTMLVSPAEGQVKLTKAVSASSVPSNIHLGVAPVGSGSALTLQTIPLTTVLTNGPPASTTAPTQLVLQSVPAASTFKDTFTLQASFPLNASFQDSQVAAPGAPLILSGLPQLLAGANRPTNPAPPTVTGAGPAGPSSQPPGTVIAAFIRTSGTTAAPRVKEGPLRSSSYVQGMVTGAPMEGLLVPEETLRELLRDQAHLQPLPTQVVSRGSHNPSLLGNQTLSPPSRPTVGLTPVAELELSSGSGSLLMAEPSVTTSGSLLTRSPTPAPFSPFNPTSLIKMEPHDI
Chain of CRX (O43186 whole entry): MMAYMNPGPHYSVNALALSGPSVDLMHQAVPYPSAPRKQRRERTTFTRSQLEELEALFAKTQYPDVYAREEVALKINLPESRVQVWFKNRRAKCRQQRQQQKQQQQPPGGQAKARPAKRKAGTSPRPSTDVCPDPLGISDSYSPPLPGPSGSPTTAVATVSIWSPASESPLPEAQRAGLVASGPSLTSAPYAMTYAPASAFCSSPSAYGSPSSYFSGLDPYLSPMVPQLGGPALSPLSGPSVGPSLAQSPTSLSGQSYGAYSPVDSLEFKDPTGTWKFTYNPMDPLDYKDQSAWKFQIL
Chain of ETV6 (P41212 whole entry): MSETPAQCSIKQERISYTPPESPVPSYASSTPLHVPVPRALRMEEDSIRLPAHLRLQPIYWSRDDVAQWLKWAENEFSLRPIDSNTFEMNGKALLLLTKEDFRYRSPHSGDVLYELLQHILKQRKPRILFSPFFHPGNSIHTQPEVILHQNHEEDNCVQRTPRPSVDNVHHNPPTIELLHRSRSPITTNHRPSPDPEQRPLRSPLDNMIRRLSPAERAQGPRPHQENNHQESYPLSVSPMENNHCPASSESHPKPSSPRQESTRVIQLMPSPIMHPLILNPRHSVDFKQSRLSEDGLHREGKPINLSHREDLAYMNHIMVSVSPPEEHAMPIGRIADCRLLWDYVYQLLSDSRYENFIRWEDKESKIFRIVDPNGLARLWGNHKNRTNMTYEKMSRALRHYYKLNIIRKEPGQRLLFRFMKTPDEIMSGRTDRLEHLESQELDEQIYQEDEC
Chain of ETV5 (P41161 whole entry): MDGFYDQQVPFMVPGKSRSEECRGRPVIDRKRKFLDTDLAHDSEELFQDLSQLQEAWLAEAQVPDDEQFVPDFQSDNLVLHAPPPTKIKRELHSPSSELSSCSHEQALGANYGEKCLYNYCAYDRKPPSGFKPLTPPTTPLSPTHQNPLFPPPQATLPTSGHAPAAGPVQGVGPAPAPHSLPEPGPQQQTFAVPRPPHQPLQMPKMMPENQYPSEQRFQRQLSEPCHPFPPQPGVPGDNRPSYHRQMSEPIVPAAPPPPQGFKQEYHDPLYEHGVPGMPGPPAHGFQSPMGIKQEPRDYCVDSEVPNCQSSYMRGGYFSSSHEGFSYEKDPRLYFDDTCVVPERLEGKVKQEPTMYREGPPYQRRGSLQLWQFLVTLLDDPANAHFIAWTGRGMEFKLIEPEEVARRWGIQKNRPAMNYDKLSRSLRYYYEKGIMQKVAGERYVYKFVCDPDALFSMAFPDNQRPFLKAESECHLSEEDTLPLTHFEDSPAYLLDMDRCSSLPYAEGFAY
Chain of ETV1 (P50549 whole entry): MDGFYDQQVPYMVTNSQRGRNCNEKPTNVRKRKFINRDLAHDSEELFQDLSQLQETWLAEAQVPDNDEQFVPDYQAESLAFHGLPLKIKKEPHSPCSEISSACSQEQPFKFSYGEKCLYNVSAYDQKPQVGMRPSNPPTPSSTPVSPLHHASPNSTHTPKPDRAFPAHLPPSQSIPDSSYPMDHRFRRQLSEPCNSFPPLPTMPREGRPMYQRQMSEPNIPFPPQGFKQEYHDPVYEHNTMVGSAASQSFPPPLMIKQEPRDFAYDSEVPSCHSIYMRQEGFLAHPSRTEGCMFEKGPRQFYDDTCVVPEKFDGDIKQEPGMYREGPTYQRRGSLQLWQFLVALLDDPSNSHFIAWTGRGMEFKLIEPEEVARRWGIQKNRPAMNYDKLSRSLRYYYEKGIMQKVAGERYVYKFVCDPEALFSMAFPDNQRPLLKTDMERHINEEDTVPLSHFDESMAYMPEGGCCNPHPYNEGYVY
Chain of HSF1 (Q00613 whole entry): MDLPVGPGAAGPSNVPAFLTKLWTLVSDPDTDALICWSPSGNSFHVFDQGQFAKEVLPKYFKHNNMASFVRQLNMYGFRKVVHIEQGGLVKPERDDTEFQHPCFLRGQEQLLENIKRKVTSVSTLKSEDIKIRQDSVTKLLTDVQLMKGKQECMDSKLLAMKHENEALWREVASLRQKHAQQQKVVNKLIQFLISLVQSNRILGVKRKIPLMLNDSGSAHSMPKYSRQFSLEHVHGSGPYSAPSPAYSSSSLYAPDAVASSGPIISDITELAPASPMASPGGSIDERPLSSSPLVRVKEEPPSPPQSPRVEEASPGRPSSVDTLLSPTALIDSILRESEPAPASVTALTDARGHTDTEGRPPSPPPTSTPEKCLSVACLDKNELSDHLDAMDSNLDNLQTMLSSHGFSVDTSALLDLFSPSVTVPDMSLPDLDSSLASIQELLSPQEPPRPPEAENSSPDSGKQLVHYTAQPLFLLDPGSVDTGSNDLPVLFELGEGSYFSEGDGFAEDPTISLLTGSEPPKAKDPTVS

Consider GGCCTT, for which the binding signal in test [1] was 1.14 fold enrichment (6-mer frequency, TF over GST control); in test [2], 1.16 fold enrichment (6-mer frequency, TF over GST control); in [3], 1.05 fold enrichment (6-mer frequency, TF over GST control); in [4], 1.16 fold enrichment (6-mer frequency, TF over GST control); in test [5], 1.25 fold enrichment (6-mer frequency, TF over GST control); in [6], 1.09 fold enrichment (6-mer frequency, TF over GST control). The binding signal is 1.07 fold enrichment (6-mer frequency, TF over GST control) in [7]; 1.15 fold enrichment (6-mer frequency, TF over GST control) in [8]; 1.02 fold enrichment (6-mer frequency, TF over GST control) in test [9]; 1.1 fold enrichment (6-mer frequency, TF over GST control) in test [10]; 1.12 fold enrichment (6-mer frequency, TF over GST control) in [11]; 1.05 fold enrichment (6-mer frequency, TF over GST control) in [12]. Besides, the binding signal is 1.09 fold enrichment (6-mer frequency, TF over GST control) in test [13]; 1.06 fold enrichment (6-mer frequency, TF over GST control) in [14]; 1.34 fold enrichment (6-mer frequency, TF over GST control) in [15]; 1.06 fold enrichment (6-mer frequency, TF over GST control) in [16]; 1.11 fold enrichment (6-mer frequency, TF over GST control) in test [17]; 1.04 fold enrichment (6-mer frequency, TF over GST control) in [18].
